AID923: qHTS Assay for Allosteric/Competitive Inhibitors of Caspase-1: Spectroscopic Profiling in AFC Spectral Region; compound fluorescence, AFC spectral region (405/520 nm); Potency, µM (top dose mostly 57.5 µM), for the others: at the highest dose fluorescence increase, usual class: activators; actives 1.1% (n = 75,000); AID 923, 2007; note: potency is the fitted concentration of half-maximal effect; 0% is about no effect
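Baseline compound fluorescence (AFC region, 405 nm ex/520 nm em) taken from the intercept of kinetic reads with 50 nM caspase-1 and 5 uM Ac-WEHD-AFC; normalized to an on-plate AFC standard curve; compounds titrated up to 57 uM.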
A350 autofl: qHTS Assay for Spectroscopic Profiling in A350 Spectral Region. actives 11% (n = 59,000). max dye-equivalent concentration, M. Compound autofluorescence, 340/450 nm, Alexa 350 dye-equivalents; hits give high values. AID 590, 2007; in the data active = max dye-equivalent concentration above about 10 nM; inconclusive = mostly about 1.1 nM to 9.6 nM
HSD17B inh: qHTS Assay for Inhibitors of HSD17B4, hydroxysteroid (17-beta) dehydrogenase 4 | Potency, µM (top dose mostly 57.1 µM), for the others: at the top dose activity change, negative = inhibition, actives largely listed as inhibitors | 3-hydroxyacyl-CoA dehydrogenase type-2 (Homo sapiens), Q99714 | recombinant HSD17B10, NADH fluorescence kinetic | actives 7.6% (n = 75,000);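 note: the protocol describes HADH2 (HSD17B10) and not the HSD17B4 of the title; potency is the fitted concentration of half-maximal effect; % is set by controls: 0 for no effect and ±100 for the full control effect; nearly all actives have a fitted effect of over 70% in size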
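Enzyme plus compound, 15 min room temperature; substrate mix added (NAD+ 1 mM, beta-hydroxybutyryl-CoA 90 uM final); plates read kinetically for NADH fluorescence. HADH2 was His-tagged, E. coli-derived, 20 nM.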
HADH2 inhib: qHTS Assay for Inhibitors of HADH2 (Hydroxyacyl-Coenzyme A Dehydrogenase, Type II); 3-hydroxyacyl-CoA dehydrogenase type-2 (Homo sapiens), Q99714; recombinant HADH2, NADH fluorescence, beta-hydroxybutyryl-CoA; Potency, µM (series often up to 57.1 µM), without a hit: at the top dose activity change, negative = inhibition, actives largely listed as inhibitors; actives 3.4% (n = 73,000); note: potency is the fitted concentration of half-maximal effect; % is set by controls: 0 for no effect and ±100 for the full control effect; nearly all actives have a fitted effect of over 60% in size
Target sequence (Q99714 whole entry, looked up, one chain of several): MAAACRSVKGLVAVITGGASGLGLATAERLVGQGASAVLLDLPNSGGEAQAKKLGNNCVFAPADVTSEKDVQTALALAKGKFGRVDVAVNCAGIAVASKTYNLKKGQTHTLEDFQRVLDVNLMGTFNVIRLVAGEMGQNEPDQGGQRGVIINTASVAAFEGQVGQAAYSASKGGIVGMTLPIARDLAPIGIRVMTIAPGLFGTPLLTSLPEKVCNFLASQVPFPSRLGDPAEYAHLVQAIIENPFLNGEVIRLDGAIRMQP
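E. coli-expressed His-tagged HADH2 tested at 20 nM in alkaline Tris buffer (pH 9.0); oxidation of 90 uM beta-hydroxybutyryl-CoA with 1 mM NAD+ tracked fluorimetrically for 4 min.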
4MU fluor: qHTS Assay for Spectroscopic Profiling in 4-MU Spectral Region | compound autofluorescence, 340/450 nm, 4-MU equivalents; hits give high values | max dye-equivalent concentration, M | actives 11% (n = 59,000); in the data active = max dye-equivalent concentration above about 10 nM; inconclusive = mostly about 1.1 nM to 9.6 nM
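Compounds in 100 mM Tris, pH 8.0, sat 15 min at room temperature before fluorescence was read at 340 nm excitation/450 nm emission; a per-plate six-point 4-MU standard curve converted signals to dye-equivalent concentration at each compound concentration.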
GBA mod: Glucocerebrosidase; Potency, µM; Lysosomal acid glucosylceramidase (Homo sapiens), P04062; purified enzyme, resorufin glucoside fluorescence (screen aimed at inhibitors), 20 min; actives 1.1% (n = 48,000); in the data active = potency below about 15 µM; inconclusive = mostly about 16 µM to 33 µM;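 note: potency is the fitted concentration of half-maximal effect; the screen sought inhibitors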
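Wild-type enzyme at 0.2 nM final in 50mM citric acid/KH2PO4, 10mM sodium taurocholate, 0.01% tween-20, pH 5.9, with resorufin beta-D-glucopyranoside at 30 uM final. Compounds titrated, 20 min at RT, red fluorescence read; AC50 from titration.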
Active calls of the source: *; i = inactive; ? = inconclusive; nt = no result shown; ! = not confirmed by another sample; [ ] = another dose, or the depositor's remark. This is a sample that favours compounds with a hit; in the whole collection about 13% have one here. Unless noted, calls come from the whole dose curve; as a rule, active = well fitted curve in the direction sought with a large enough effect; inconclusive = small, poorly fitted or top-dose-only effect, or another doubt; inactive = no such curve, though single readings can be large; an effect the other way counts as inactive or inconclusive.

SMILES	AID923	A350 autofl	HSD17B inh	HADH2 inhib	4MU fluor	GBA mod
Cc1cccc(Nc2nc(N)nc(CN3CCC(C)CC3)n2)c1C	4%	5.7e-08M*	1%	14%	3.7e-08M*	12*
COC(=O)C1Cc2c([nH]c3ccccc23)CN1 (stereo not given)	3%	2.2e-08M*	25µM*	32%	2e-08M*	>77
O=C(O)C1CCN(c2nc(-c3ccccc3)nc3c2oc2ccccc23)CC1	3%	?	-9%	-3%	?	i
Cc1nc(SCC(=O)NCC2CCCO2)c2oc3ccccc3c2n1 (stereo not given)	-2%	?	-3%	-18%	i	>77
O=C(O)C1CCCCC1C(=O)NCCc1ccc(Cl)cc1 (stereo not given)	16%	3.5e-07M*	193%	-28%	3.5e-07M*	>77
COc1cc(C2CC(=O)N3CN(Cc4ccco4)CSC3=C2C#N)ccc1OCc1ccccc1 (stereo not given)	2%	nt	?	2µM*	nt	nt
COc1cccc(NC(=O)c2oc3ccccc3c2NC(=O)C(C)(C)C)c1	1%	?	-25%	-24%	?	nt
CC(C)C(OC(=O)c1ccco1)C(=O)NCc1cccs1 (stereo not given)	4%	1.4e-07M*	0%	3%	1.3e-07M*	>77
Cc1c(O)nc(SC2CC(=O)N(c3ccccc3)C2=O)[nH]c1=O (stereo not given)	1%	i	-6%	-12%	i	>77
CCOC(=O)C1=C(CS(=O)(=O)c2ccccc2)NC(=O)NC1c1ccccc1 (stereo not given)	-1%	i	-2%	6%	i	>77
CCOC(=O)N1CCC(N(CCCOC)C(=O)Nc2cccc(OC)c2)CC1	-2%	1.9e-08M*	7%	5%	1.4e-08M*	>77
Cc1ccc(-c2nnc3ccc(SCC(=O)Nc4cc(C)on4)nn23)cc1	-1%	2.9e-08M*	?	?	3e-08M*	>77
COc1ccc(C2C(=O)N(C3CCCCC3)CC(=O)N2CCc2ccccc2)cc1OC (stereo not given)	0%	i	3%	-7%	i	>77
Cc1nc(SCC(=O)Nc2ccccc2)c2oc3ccccc3c2n1	0%	i	12%	-5%	i	>77
CCCc1[nH]nc2c1C(c1ccc(OC)c(CSC3=NCCS3)c1)C(C#N)=C(N)O2 (stereo not given)	0%	1.1e-07M*	-18%	-14%	1.1e-07M*	>77
CC(=O)c1c(COC(=O)c2cccnc2)nc2ccccc2[n+]1[O-]	0%	1.7e-08M*	1%	2%	?	>77
CCCCCSc1nc2c(cnn2-c2ccccc2)c(=O)[nH]1	-2%	i	11%	1%	i	13*
Cc1cc(NC(=O)CSc2ccc3nnc(-c4cccs4)n3n2)no1	1%	nt	1%	-16%	nt	nt
Cc1ccc(CNC(=O)C(OC(=O)c2ccco2)C(C)C)cc1 (stereo not given)	1%	i	5%	-2%	i	>77
CCOC(=O)C1CCN(S(=O)(=O)c2cccc(-c3csc(C)n3)c2)CC1	2%	1.4e-07M*	-20%	25µM*	1e-07M*	>77
CC(C)COC[C@H](CN(Cc1ccccc1)c1ccccc1)N1CCCC1	-4%[25.7 µM]	?	-3%[25.6 µM]	3.2µM*!	?	nt
COc1cccc(Nc2ncc3nc(C)c(=O)n(CCc4ccccc4)c3n2)c1	18%	i	?	1%	i	nt
COc1ccccc1Nc1nc(N)nc(CN2CCC(Cc3ccccc3)CC2)n1	0%	i	-1%	-5%	i	0.93*
CC1CCN(C(=O)CSc2ccc3nnc(-c4ccc(F)cc4)n3n2)CC1	0%	?	-25%	12%	?	>77
CN(CC(=O)O)Cc1c[nH]c2ccccc12	-1%[11.5 µM]	i	9%[11.4 µM]	-1%[11.4 µM]	i	nt

Screens as filed in PubChem BioAssay.
